Measurements: the supplement of paper PMC9023506
Where a name gives a salt, the structure may show the parent alone.

System: Danio rerio larvae (5 dpf)
Assay: excitability to 1-s acoustic pulses, difference vs DMSO (percentage points (treated minus DMSO)); higher = more of the behaviour than the DMSO vehicle control
Conditions: 10 µM; exposure time: 3 h pre-incubation + 3 h imaging
Description: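 5-dpf wild-type zebrafish larvae were imaged in 96-well plates. They were treated with 190 Tocris FDA-approved drugs at 10 µM (1 µl/ml DMSO) for 3 h before and 3 h during imaging at 28.5 °C, 48 larvae per drug. Automated image analysis gave % time moving and optomotor responses. Values are drug group mean minus DMSO vehicle mean (n=844), in percentage points, for 10 behaviours.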

Point of comparison: `Cc1c(-c2ccc(O)cc2)n(Cc2ccc(OCCN3CCCCCC3)cc2)c2ccc(O)cc12` [Bazedoxifene acetate], “excitability to 1-s acoustic pulses” value 16. Against it:
- CNS(=O)(=O)Cc1ccc2[nH]cc(CCN(C)C)c2c1 [Sumatriptan succinate] — lower, -8.18
- N#Cc1ccc(C(c2ccc(C#N)cc2)n2cncn2)cc1 [Letrozole] — lower, -0.518
- CCOc1cc(CC(=O)N[C@@H](CC(C)C)c2ccccc2N2CCCCC2)ccc1C(=O)O [Repaglinide] — lower, 9.31
- NC(=O)N1c2ccccc2C=Cc2ccccc21 [Carbamazepine] — lower, -0.497
- O=C(O)C[C@H](O)C[C@H](O)/C=C/c1c(C2CC2)nc2ccccc2c1-c1ccc(F)cc1 [Pitavastatin calcium] — lower, 0.628
- CC(=O)Oc1cc2c(s1)CCN(C(C(=O)C1CC1)c1ccccc1F)C2 (stereo not given) [Prasugrel] — lower, 5.57
- CC[C@H](C)C(=O)O[C@H]1C[C@@H](C)C=C2C=C[C@H](C)[C@H](CC[C@@H]3C[C@@H](O)CC(=O)O3)[C@H]21 [Lovastatin] — lower, 12.6
- CCCc1nc(C(C)(C)O)c(C(=O)O)n1Cc1ccc(-c2ccccc2-c2nnn[nH]2)cc1 [Olmesartan] — lower, -0.185
- OCCOCCN1CCN(C2=Nc3ccccc3Sc3ccccc32)CC1 [Quetiapine hemifumarate] — lower, 9.86
- CC(C)c1ccc2oc3nc(N)c(C(=O)O)cc3c(=O)c2c1 [Amlexanox] — lower, 6.32
- CN1CC(=O)N2[C@H](c3ccc4c(c3)OCO4)c3[nH]c4ccccc4c3C[C@@H]2C1=O [Tadalafil] — lower, 4.84
- CC(=O)S[C@@H]1CC2=CC(=O)CC[C@]2(C)[C@H]2CC[C@@]3(C)[C@@H](CC[C@@]34CCC(=O)O4)[C@H]12 [Spironolactone] — lower, 1.36
- Nc1ncn([C@H]2C[C@H](O)[C@@H](CO)O2)c(=O)n1 [Decitabine] — lower, 6.23
- O=C(Nc1c(Cl)cncc1Cl)c1ccc(OC(F)F)c(OCC2CC2)c1 [Roflumilast] — higher, 16.7
- CNCc1ccc(-c2[nH]c3cc(F)cc4c3c2CCNC4=O)cc1 [Rucaparib camsylate] — lower, 12.5
- COc1ccc(-c2ccc3cc(C(=O)O)ccc3c2)cc1C12CC3CC(CC(C3)C1)C2 [Adapalene] — lower, -0.119
- CCCCC1=NC2(CCCC2)C(=O)N1Cc1ccc(-c2ccccc2-c2nnn[nH]2)cc1 [Irbesartan] — lower, -3.79
- Nc1nc(NC2CC2)c2ncn([C@H]3C=C[C@@H](CO)C3)c2n1 [Abacavir hemisulfate] — lower, -1.97
- Cc1ccc(NC(=O)c2ccc(CN3CCN(C)CC3)cc2)cc1Nc1nccc(-c2cccnc2)n1 [Imatinib mesylate] — lower, 12.7
- CN1CCC[C@@H]1Cc1c[nH]c2ccc(CCS(=O)(=O)c3ccccc3)cc12 [Eletriptan hydrobromide] — lower, 3.9
- CC(=O)O[C@]1(C(C)=O)CC[C@H]2[C@@H]3C=C(C)C4=CC(=O)CC[C@]4(C)[C@H]3CC[C@@]21C [Megestrol Acetate] — lower, 14.4
- CC1CNc2c(cccc2S(=O)(=O)N[C@@H](CCCNC(=N)N)C(=O)N2CC[C@@H](C)C[C@@H]2C(=O)O)C1 (stereo not given in full) [Argatroban] — lower, 0.477
- Nc1cccc2c1CN(C1CCC(=O)NC1=O)C2=O (stereo not given) [Lenalidomide] — lower, -2.77
- CC#C[C@]1(O)CC[C@H]2[C@@H]3CCC4=CC(=O)CCC4=C3[C@@H](c3ccc(N(C)C)cc3)C[C@@]21C [Mifepristone] — lower, 5.32
- Nc1nc(Cl)nc2c1ncn2[C@@H]1O[C@H](CO)[C@@H](O)[C@@H]1F [Clofarabine] — lower, 2.22
- CC(C)c1nc(N(C)S(C)(=O)=O)nc(-c2ccc(F)cc2)c1/C=C/[C@@H](O)C[C@@H](O)CC(=O)O [Rosuvastatin calcium] — lower, -0.497
- CC(C)COCC(CN(Cc1ccccc1)c1ccccc1)N1CCCC1 (stereo not given) [Bepridil hydrochloride] — lower, 15
- CC1(C)O[C@@H]2[C@@H](CO[C@@]3(COS(N)(=O)=O)OC(C)(C)O[C@@H]23)O1 [Topiramate] — lower, 4.36
- CN(CCOc1ccc(NS(C)(=O)=O)cc1)CCc1ccc(NS(C)(=O)=O)cc1 [Dofetilide] — lower, 4.42
- CN(C)CCc1c[nH]c2ccc(C[C@H]3COC(=O)N3)cc12 [Zolmitriptan] — lower, 3.25
- CN1CCN(CCCN2c3ccccc3Sc3ccc(Cl)cc32)CC1 [Prochlorperazine dimaleate] — higher, 23.6
- Clc1ccccc1C(c1ccccc1)(c1ccccc1)n1ccnc1 [Clotrimazole] — lower, 14
- Nc1ncn([C@@H]2O[C@H](CO)[C@@H](O)[C@H]2O)c(=O)n1 [5-Azacytidine] — lower, -3.59
- CCC(C)(C)C(=O)O[C@H]1C[C@@H](C)C=C2C=C[C@H](C)[C@H](CC[C@@H]3C[C@@H](O)CC(=O)O3)[C@H]21 [Simvastatin] — lower, 8.31
- COc1ccc(C[C@@H](C)NC[C@H](O)c2ccc(O)c(NC=O)c2)cc1 [Arformoterol tartrate] — lower, 5.34
- C[C@]12CCC(=O)C=C1CC[C@@H]1[C@@H]2[C@@H](O)C[C@@]2(C)[C@H]1CC[C@]2(O)C(=O)CO [Hydrocortisone] — lower, 1.67
- C[C@H]1O[C@H](O[C@H]2[C@H](O)[C@@H](O)[C@@H](O[C@H]3[C@H](O)[C@@H](O)C(O)O[C@@H]3CO)O[C@@H]2CO)[C@H](O)[C@@H](O)[C@@H]1N[C@H]1C=C(CO)[C@@H](O)[C@H](O)[C@H]1O (stereo not given in full) [Acarbose] — lower, -4.01
- Nc1ccn([C@@H]2O[C@H](CO)[C@@H](O)C2(F)F)c(=O)n1 [Gemcitabine hydrochloride] — lower, -1.2
- COc1cc(N)c(Cl)cc1C(=O)NC1CCN(CCCOc2ccc(F)cc2)CC1OC (stereo not given) [Cisapride] — higher, 16.4
